In PubChem BioAssay AID1942 (Johns Hopkins Ion Channel Center, 2009):
About 580 (24%) of roughly 2,400 compounds were called active. These entries were drawn from the full list. Unmarked numbers belong to inactive results.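 The calls were made as follows: active = activity change at or above the mean plus 3 SD of buffer wells without dofetilide, per plate; inactive = the rest.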

What follows are compounds tested against Potassium voltage-gated channel subfamily KQT member 2 (Rattus norvegicus) (UniProt O88943) (assay: KCNQ2 potentiation in CHO cells – cell-based, FluxOR thallium flux, counter-screen for hERG block protector project, confirmation (AID 1942;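 also: normalized value minus buffer-control mean plus three SD of buffer wells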)). Conditions: FluxOR thallium flux fluorescence, at 10 µM, stronger effect = higher value.
Potassium voltage-gated channel subfamily KQT member 2 (Rattus norvegicus), sequence (O88943 whole entry, looked up): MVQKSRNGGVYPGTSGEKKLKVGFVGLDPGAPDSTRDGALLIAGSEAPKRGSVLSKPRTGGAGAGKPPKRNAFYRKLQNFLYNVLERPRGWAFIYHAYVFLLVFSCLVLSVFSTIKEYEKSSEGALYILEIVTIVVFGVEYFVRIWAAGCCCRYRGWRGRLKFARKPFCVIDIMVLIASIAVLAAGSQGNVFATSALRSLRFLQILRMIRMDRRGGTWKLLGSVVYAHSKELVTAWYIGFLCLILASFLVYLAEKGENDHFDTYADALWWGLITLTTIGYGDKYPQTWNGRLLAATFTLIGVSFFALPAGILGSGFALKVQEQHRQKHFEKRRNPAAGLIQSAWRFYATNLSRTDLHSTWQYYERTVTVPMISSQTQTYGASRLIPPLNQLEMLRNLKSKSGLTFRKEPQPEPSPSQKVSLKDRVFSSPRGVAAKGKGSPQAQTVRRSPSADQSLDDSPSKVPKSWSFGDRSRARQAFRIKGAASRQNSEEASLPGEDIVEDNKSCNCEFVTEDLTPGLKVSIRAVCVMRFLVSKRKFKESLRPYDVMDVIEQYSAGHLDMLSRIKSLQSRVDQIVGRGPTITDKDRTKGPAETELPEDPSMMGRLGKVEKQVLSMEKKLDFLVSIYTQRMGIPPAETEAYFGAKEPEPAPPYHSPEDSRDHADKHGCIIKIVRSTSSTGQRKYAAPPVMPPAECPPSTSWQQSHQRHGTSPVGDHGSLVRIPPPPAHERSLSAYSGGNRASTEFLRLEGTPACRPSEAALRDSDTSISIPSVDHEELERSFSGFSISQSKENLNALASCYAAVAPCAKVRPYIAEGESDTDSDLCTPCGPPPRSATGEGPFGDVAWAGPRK
CCOC(=O)c1cnc(-n2nc(C)cc2C)nc1NNc1nc(-c2ccccc2)cc(-c2ccccc2)n1 was tested, and the activity change, less the hit threshold was -15%. For S=c1nc[nH]c2c1sc1nc(-c3ccccc3)c3c(c12)CCCC3, the activity change, less the hit threshold was -4.2%. In the case of COC(=O)c1ccc(NC(=S)NC(=O)c2c(-c3ccccc3)noc2C)cc1, the activity change, less the hit threshold is reported as -19.6%. In the case of Cc1ccccc1C(=O)Nc1nc(=S)ss1, the activity change, less the hit threshold is reported as 58.6% (active). CCOC(=O)N/N=C\c1ccc(-c2cc(Cl)ccc2Cl)o1 showed an activity change, less the hit threshold of -17.6%. With CCCCNC(=S)NC(=O)c1ccc([N+](=O)[O-])cc1 the activity change, less the hit threshold was 22.9% (active). CSCC[C@H](NC(=O)Nc1ccc(C)cc1C)C(=O)O was tested, and the activity change, less the hit threshold was -12%. COc1ccccc1C(=O)NNC(=O)C(=O)Nc1ccc(C)c(Cl)c1 was tested, and the activity change, less the hit threshold was 126% (active). Work on CC(=O)c1ccc2c(c1)OCCOCCOCCO2 yielded an activity change, less the hit threshold of -20.1%. With CSc1nc2c(c(=O)[nH]1)C(c1ccc(Cl)cc1)CC(=O)N2 (configuration not stated) the activity change, less the hit threshold was -14%. Work on CCc1nnc(NC(=O)C2CCCCN2S(=O)(=O)c2ccccc2)s1 (configuration not stated) yielded an activity change, less the hit threshold of -11.7%. O=C(NC(=S)N1CCN(Cc2ccc3c(c2)OCO3)CC1)c1ccc(Cl)cc1 was tested, and the activity change, less the hit threshold was 36.3% (active). COc1cc(OC)cc(-c2nc3ccccc3c(=O)n2OC(=O)c2ccc(Br)cc2)c1 was tested, and the activity change, less the hit threshold was -12.9%. For O=C(CN1C(=O)S/C(=C\c2cccs2)C1=O)Nc1ccc(O)c(C(=O)O)c1, the activity change, less the hit threshold was -14%. With CC1=CN2C(=N)/C(=C/c3ccc(Sc4ccc(Cl)cc4)o3)C(=O)N=C2S1 the activity change, less the hit threshold was -17.8%. Work on COc1ccc(S(=O)(=O)Nc2cccc(-n3cnnn3)c2)cc1 yielded an activity change, less the hit threshold of -11.2%. In the case of O=C(c1ccccc1)N1CCc2ccccc21, the activity change, less the hit threshold is reported as -14.8%. In the case of S=c1nc(C2CC2)[nH]c2ccccc12, the activity change, less the hit threshold is reported as 35.2% (active). For CCOC(=O)c1c(NC(=S)NC)sc2c1CCCC2, the activity change, less the hit threshold was 13% (active). For COc1ccc(Cl)cc1C(=O)NNC(=S)NC(=O)/C=C/c1ccco1, the activity change, less the hit threshold was -17%. For O=C(NC(=S)Nc1ccccc1Br)c1ccco1, the activity change, less the hit threshold was 18.2% (active). Compound Cc1cc(-c2cccc(Br)c2)c(C#N)c(N)n1 has an activity change, less the hit threshold of -13.8%. In the case of Cc1ccc(C)c2sc(NC(=O)c3nc4ccccc4s3)nc12, the activity change, less the hit threshold is reported as -7.3%. Compound COc1ccc(S(=O)(=O)N2CCCC(C(=O)Nc3ccc(OC)c(OC)c3)C2)cc1 (configuration not stated) has an activity change, less the hit threshold of -17.4%. In the case of COc1ccc(C(=O)O)cc1S(=O)(=O)Nc1cccc(C(F)(F)F)c1, the activity change, less the hit threshold is reported as -13.4%. In the case of Cc1ccc(NC(=O)C(=O)NNC(=O)c2cccs2)cc1, the activity change, less the hit threshold is reported as 60.8% (active). O=C(NCCc1ccc(F)cc1)c1coc(=O)c(Br)c1 showed an activity change, less the hit threshold of -6%. CCOC(=O)C1CCN(C(=O)COC(=O)c2nn(C)c(=O)c3ccccc23)CC1 gave an activity change, less the hit threshold of -21%. For COc1cccc(/C=N/n2c(SC)nnc2-c2ccccc2)c1O, the activity change, less the hit threshold was 2.8% (active). With O=c1cc(CN2CCN(S(=O)(=O)c3ccc4c(c3)OCCO4)CC2)c2ccc(O)cc2o1 the activity change, less the hit threshold was -20%. For Cc1ccc(NC(=S)NC(=O)c2cncc(Br)c2)cc1Cl, the activity change, less the hit threshold was -17.8%. With Cc1ccc(C(=O)O)cc1-c1ccc(/C=C2\SC(=O)N(CC(=O)Nc3ccccc3)C2=O)o1 the activity change, less the hit threshold was -22%. Work on COCCCn1c(=S)[nH]c2c(sc3ccccc32)c1=O yielded an activity change, less the hit threshold of -11.4%. In the case of COc1cccc(C(=O)NNC(=O)C(=O)Nc2ccc(C)c(Cl)c2)c1, the activity change, less the hit threshold is reported as 66.8% (active). With COc1ccc(C2CC(c3ccc(Cl)cc3Cl)Nc3nc(N)nn32)cc1OC (configuration not stated) the activity change, less the hit threshold was -21.7%. COc1cc(Cl)c(C)cc1NC(=O)CSc1sc2c(O)cc(=O)[nH]c2c1C#N gave an activity change, less the hit threshold of -11.4%. In the case of Cc1cccnc1NC(=O)c1csnn1, the activity change, less the hit threshold is reported as -13.6%. In the case of O=c1c2cc(Br)ccc2nc(-c2ccccc2)n1O, the activity change, less the hit threshold is reported as 36.9% (active). For O=c1c2ccccc2[nH]c(=S)n1CCC1=CCCCC1, the activity change, less the hit threshold was 18% (active). With CCOc1ccc(CC(C(N)=O)C(N)=O)cc1 the activity change, less the hit threshold was -21.3%. Cc1cc(OCCN2CCCCCC2)ccc1[N+](=O)[O-] showed an activity change, less the hit threshold of -19.9%. COc1nnc(-c2ccc(C)c(S(=O)(=O)NC(C)(C)CO)c2)c2ccccc12 gave an activity change, less the hit threshold of -9.1%. For CCn1cc(CCC(=O)NCc2cccc(OC)c2OC)c2ccccc21, the activity change, less the hit threshold was -13%. Compound Cn1cc(/C=N/n2cnc3scc(-c4ccc(Cl)cc4)c3c2=O)c2ccccc21 has an activity change, less the hit threshold of -18.8%. In the case of C/C(=N\Nc1cc(N2CCOCC2)ncn1)c1cccc([N+](=O)[O-])c1, the activity change, less the hit threshold is reported as -15.9%. N#CCCn1cc(/C=N/NC(=O)c2ccncc2)c(-c2ccc(F)cc2)n1 was tested, and the activity change, less the hit threshold was -4.3%. With COc1ccc(NC(=O)CCN2C(=O)C3C4C=CC(C4)C3C2=O)cc1 (configuration not stated) the activity change, less the hit threshold was -21.1%. In the case of O=c1c2cc(Cl)ccc2[nH]c(=S)n1Cc1cccs1, the activity change, less the hit threshold is reported as -11.7%. CCOC(=O)c1nnsc1NC(C)=O showed an activity change, less the hit threshold of -19.7%. For CCOc1ccc2nc(/N=C/c3c(C)[nH]n(-c4ccc(C)cc4)c3=O)sc2c1, the activity change, less the hit threshold was 102% (active). With CCOC(=O)c1sc(=S)n2c1[nH]c(=O)c1ccc(C(=O)OC)cc12 the activity change, less the hit threshold was 79.4% (active). Cc1cnc(C(=O)Nc2nccs2)cn1 showed an activity change, less the hit threshold of -18.4%. For O=C1N(CN2CCN(Cc3ccccc3)CC2)c2ccccc2C12OCCCO2, the activity change, less the hit threshold was -12.5%. Work on Cc1oc2ccc(OCc3ccc(Cl)cc3)cc2c1C(=O)O yielded an activity change, less the hit threshold of -3.6%. Cn1cc([N+](=O)[O-])c(C(=O)N/N=C\c2c[nH]c3ccccc23)n1 was tested, and the activity change, less the hit threshold was -15.5%. In the case of Cc1cc(C)cc(-n2ncc3c2CCCC3NC(=O)c2csnn2)c1 (configuration not stated), the activity change, less the hit threshold is reported as -28.6%. For COc1ccccc1C(=O)COC(=O)c1ccc(-n2cnnn2)cc1, the activity change, less the hit threshold was -14.7%. Compound CCCCCCc1cc2cc(-c3nnc(-c4ccccc4O)o3)c(=O)oc2cc1O has an activity change, less the hit threshold of -7%. In the case of CCOc1ccc(-n2c(C)c(C(C)=O)c3cc(O)ccc32)cc1, the activity change, less the hit threshold is reported as -2.3%. Compound O=C(COc1ccc(Br)cc1Br)NC(=S)N1CCCc2ccccc21 has an activity change, less the hit threshold of -16.8%. COCCn1c(=S)[nH]c2sc3c(c2c1=O)CCC(C)C3 (configuration not stated) was tested, and the activity change, less the hit threshold was 51.5% (active). Cc1cccc(OCC(=O)NC2CCCc3ccccc32)c1C (configuration not stated) gave an activity change, less the hit threshold of -34.2%. In the case of CC(NC(=S)NC1CCCCC1)c1ccccc1 (configuration not stated), the activity change, less the hit threshold is reported as 6.9% (active). For CCOc1ccc(C(=O)N(CN2CCCC2=O)c2ccc(C)cc2)cc1, the activity change, less the hit threshold was 21.8% (active). Compound COc1ccc(-c2cc(C(F)(F)F)nc(N3CCCCC3)n2)cc1OC has an activity change, less the hit threshold of -16.3%. In the case of O=C(NC(=S)Nc1nc2ccc(F)cc2s1)c1ccco1, the activity change, less the hit threshold is reported as 59.7% (active). For O=C(N/N=C/c1ccccn1)c1sc2ccccc2c1Cl, the activity change, less the hit threshold was 27.4% (active). With Cc1ccc(O)c(Sc2cc(C)ccc2O)c1 the activity change, less the hit threshold was 2% (active). With COc1ccccc1NC(=O)C(=O)NNC(=O)c1ccco1 the activity change, less the hit threshold was 24.1% (active). Compound N#Cc1c(-c2ccc(Cl)cc2)cc(-c2cccs2)nc1SCC(=O)O has an activity change, less the hit threshold of -24.7%. CCCCC1C2=C(CCCC2=O)OC2=C1C(=O)CCC2 showed an activity change, less the hit threshold of -25.6%. For O=C(COC(=O)/C=C/c1ccc2c(c1)OCO2)NC1CC1, the activity change, less the hit threshold was -11.4%. In the case of O=C(CSc1nc2ccc(NC(=O)c3ccccc3C(=O)O)cc2s1)Nc1c(Cl)cccc1Cl, the activity change, less the hit threshold is reported as -7.3%. With Cc1cccc(/C=N/NC(=O)c2cc(Br)ccc2O)n1 the activity change, less the hit threshold was 0.2% (active). For O=C(CSc1nc2cc(Cl)ccc2s1)c1cc2ccccc2o1, the activity change, less the hit threshold was -2%. CCCNC(=O)CN1C(=O)NC(Cc2c[nH]c3ccccc23)C1=O (configuration not stated) gave an activity change, less the hit threshold of -17.5%. For O=C(Nc1ncc(Cc2ccc(C(F)(F)F)cc2)s1)c1ccc(-c2cccc([N+](=O)[O-])c2)o1, the activity change, less the hit threshold was -12.3%. Work on O=C(CSc1nnc(NC(=O)c2ccc(S(=O)(=O)N3CCOCC3)cc2)s1)Nc1ccccc1C(F)(F)F yielded an activity change, less the hit threshold of -15.6%. For COc1ccc(-c2csc(NC(=S)NC(=O)c3cccs3)n2)cc1OC, the activity change, less the hit threshold was -5.3%. With COC(=O)c1cc(-c2ccc(C)cc2)n[nH]1 the activity change, less the hit threshold was -3.5%. In the case of O=[N+]([O-])C1=CC=C2C(=NC3(CCCCC3)N2O)C1=NC1CCCCC1, the activity change, less the hit threshold is reported as -27.4%. CC1CCCC(C)N1S(=O)(=O)c1ccc(NC(=O)CCn2cnc3ccccc3c2=O)cc1 (configuration not stated) showed an activity change, less the hit threshold of -11.1%. Compound COc1ccc(CCNC(=O)CSc2ccc3nnc(CCNC(=O)c4ccccc4)n3n2)cc1OC has an activity change, less the hit threshold of -18.6%. CC(=O)Nc1ccc(S(=O)(=O)N2CCC(NC(=O)c3ccccc3)CC2)cc1 gave an activity change, less the hit threshold of -20.1%. With O=C(NC1CCCC1)c1ccc(Br)o1 the activity change, less the hit threshold was -20.5%. With O=C(N/N=C/c1ccccc1[N+](=O)[O-])c1ccc(CN2CCOCC2)cc1 the activity change, less the hit threshold was -14.3%. Compound Cc1[nH]n(-c2ccccc2)c(=O)c1N=Nc1ccc(C(N)=O)cc1 has an activity change, less the hit threshold of -25.6%. For C/C(=N/NC(=S)Nc1cccc(C)c1)c1cccc([N+](=O)[O-])c1, the activity change, less the hit threshold was -13.2%. Cc1cc(OCC(=O)Nc2cc(S(=O)(=O)N3CCOCC3)ccc2N2CCCC2)ccc1C(C)C was tested, and the activity change, less the hit threshold was -14.1%. Work on O=C(CCc1ccccc1)NC(=S)Nc1cc(C(F)(F)F)ccc1N1CCOCC1 yielded an activity change, less the hit threshold of -30.4%. In the case of COc1cc(CNn2nnnc2N)ccc1OCC(=O)NC(C)(C)C, the activity change, less the hit threshold is reported as -20%. For O=C(/C=C/c1ccccc1Cl)c1ccccc(=O)c1O, the activity change, less the hit threshold was 30.9% (active). Work on CC(/C=C1\SC(=S)N(c2ccc(C(=O)O)cc2)C1=O)=C\c1ccccc1 yielded an activity change, less the hit threshold of -20.4%. In the case of O=C(CSc1ccccc1)N1CCN(S(=O)(=O)c2cccs2)CC1, the activity change, less the hit threshold is reported as -6.8%. In the case of C/C(=C\C(=O)c1ccncc1)Nc1ccccc1O, the activity change, less the hit threshold is reported as -11.7%. CN(C)c1oc(-c2ccccc2[N+](=O)[O-])nc1C#N gave an activity change, less the hit threshold of -6.7%. O=C(COc1ccccc1[N+](=O)[O-])Nc1cc(Cl)ccc1C(=O)O showed an activity change, less the hit threshold of -11.3%. Work on S=C(Nc1ccccc1)Nc1nc2ccccc2n1CCOc1ccccc1 yielded an activity change, less the hit threshold of -19.7%. O=[N+]([O-])c1cc(F)c2cccnc2c1O was tested, and the activity change, less the hit threshold was 6.4% (active). COC(=O)c1c(NC(=O)CN2CCOCC2)sc2c1CCC(C)C2 (configuration not stated) was tested, and the activity change, less the hit threshold was -9.9%. Compound N/C(=N\OCc1ccccc1)c1nonc1N has an activity change, less the hit threshold of -14.5%. CCc1ccc2[nH]c(=O)c(-c3ccccc3)c(O)c2c1 showed an activity change, less the hit threshold of -20.4%.
